Here are results for 3 compounds from PubChem BioAssay (EPA / NIEHS).

Each structure is given as a SMILES string. Activity calls are given as the source filed them. Rule for the calls: active = hit-call score of the fitted dose curve at least 0.9, where 1 is the maximum; inactive = score below 0.9.

Read-out in this assay: Thyroid Hormone Responsive (THRSP), THRSP (gene 7069)
Description: LTEA_HepaRG_THRSP: Life Technologies and Expression Analysis (LTEA) Assay for Thyroid Hormone Responsive (THRSP) using HepaRG (AID 2283536). Conditions: mRNA level, 48 h; actives raise or lower the signal. The procedure, abridged: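 Differentiated HepaRG cells treated 48 h in serum-free induction medium with 8 half-log concentrations up to 100 uM (0.5% DMSO), duplicates. THRSP mRNA by TaqMan qRT-PCR normalised to ACTB, GAPDH, POLR2A; bidirectional fit versus DMSO.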
As for `C1CNCCN1`, the compound was called inactive. The same measure, in the same setting: then `Nc1ccc(C(=O)O)cc1`, with “inactive”. Take `Cc1ccc([N+](=O)[O-])cc1N`: the AC50 – broadly, the midpoint of the concentration-response curve, whichever way the signal moves – was 13.3 µM (active).
